GLP1R ag = agonists of human GLP-1 receptor; HEK293 GLP-1R CRE-luciferase, luminescence, 4-6 h; cells express a hypersensitive GLP-1R form; actives 0.007% (n = 380,000); Potency, µM (top dose mostly 45.6 µM), hits mostly activators; AID 624172; P43220
D3 antag = D3 dopamine receptor (human) antagonism; D3R cells, DiscoveRx beta-arrestin luminescence, antagonist mode; active compounds read low; max response, negative = inhibition, %; P35462; actives 2.5% (n = 360,000); AID 652054; in the data active = max response below about -50%; inconclusive = no clear call, values can overlap the other calls
Target sequence (P35462 whole entry, looked up): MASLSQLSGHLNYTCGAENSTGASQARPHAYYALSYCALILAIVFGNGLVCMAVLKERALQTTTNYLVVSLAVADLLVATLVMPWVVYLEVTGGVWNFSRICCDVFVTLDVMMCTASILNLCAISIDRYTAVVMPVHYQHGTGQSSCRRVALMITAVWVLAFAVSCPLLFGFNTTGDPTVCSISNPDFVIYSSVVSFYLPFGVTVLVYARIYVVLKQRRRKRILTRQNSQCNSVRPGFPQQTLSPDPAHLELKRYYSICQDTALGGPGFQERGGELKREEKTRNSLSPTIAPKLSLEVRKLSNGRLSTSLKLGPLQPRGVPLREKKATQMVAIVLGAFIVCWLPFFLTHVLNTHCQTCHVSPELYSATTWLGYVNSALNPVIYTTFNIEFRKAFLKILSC
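Cells plated overnight at 1500 cells/well, then exposed to library compounds with dopamine controls for 90 minutes at 37 degrees C. DiscoveRx reagent added for 30–60 minutes at room temperature; luminescence read, quantitative HTS format.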
GLP-1R inv ag = inverse agonists of human GLP-1 receptor; HEK293 GLP-1R CRE-luciferase, luminescence, 24 h; GLP-1R form is constitutively active; Potency, µM (top dose mostly 38.3 µM), actives largely listed as inhibitors; actives 1.6% (n = 410,000); AID 624417; note: nearly all actives have a fitted effect of over 55% in size
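Inverse agonism was detected as reduced cAMP-driven luciferase luminescence after 24 h compound treatment. The cells were HEK293 clones expressing constitutively active human GLP-1R with the reporter. Reporter-only and GPR119 cell lines served as counterscreen controls.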
ClpP mod = qHTS Assay for Activators of ClpP; Potency, µM (series often up to 57.5 µM); ATP-dependent Clp protease proteolytic subunit (Bacillus subtilis (strain 168)), P80244; purified B. subtilis ClpP, FRET peptide cleavage, 20 min; actives 1.9% (n = 340,000); active = well fitted falling curve with a large enough effect; inconclusive = small, poorly fitted or top-dose-only effect; inactive = no such curve, though single readings can be large or run the other way; note: the source files actives as falling curves though it sought activators and does not explain the sign; nearly all actives have a fitted effect of over 65% in size
Target sequence (P80244 whole entry, looked up): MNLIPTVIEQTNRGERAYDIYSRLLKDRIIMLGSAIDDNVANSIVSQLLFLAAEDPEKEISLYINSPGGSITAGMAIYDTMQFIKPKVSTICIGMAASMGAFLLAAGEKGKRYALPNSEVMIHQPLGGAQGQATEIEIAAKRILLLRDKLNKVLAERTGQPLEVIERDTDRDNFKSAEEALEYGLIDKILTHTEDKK
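Buffer: 100 mM Tris/HCl pH8, 100 mM KCl, 0.05% low protease BSA, 2.5% glycerol, 0.01% Tween-20. ClpP 10 microg/mL final; 20 min RT; delta FRET normalized to ADEP and DMSO controls.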
D3 ag = agonists of human D3 dopamine receptor; P35462; D3R DiscoveRx beta-arrestin cells, luminescence, 90 min; max activation, %; actives 0.58% (n = 410,000); AID 652048; in the data active = max activation above about 30%
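Cells at 1500/well, incubated overnight, then treated with pinned compounds (dopamine as control) for 90 min at 37 degrees C. DiscoveRx reagent added for 30 - 60 minutes at room temperature; luminescence read.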
HEK293 tox = cytotoxic in the GLP-1 receptor inverse agonist counter-screen. actives 0.13% (n = 410,000). HEK293 cAMP-luciferase reporter cells, luminescence, 24 h. Potency, µM (top dose mostly 38.3 µM), hits mostly inhibitors;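 note: loss of luciferase light is scored as toxicity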
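Seeding density was 200 cells/uL; after overnight-length (12 h) culture, 23 nL compounds went on for 24 h at 37 °C. Readout used a luciferase detection reagent, luminescence taken after 12 min at room temperature.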
A number is an active result; - = inactive; ? = inconclusive; . = not tested or not shown; ! = repeats disagree. An excerpt weighted towards active compounds, which were near 5.7% of everything screened. Unless noted, calls come from the whole dose curve; as a rule, active = well fitted curve in the direction sought with a large enough effect; inconclusive = small, poorly fitted or top-dose-only effect, or another doubt; inactive = no such curve, though single readings can be large; an effect the other way counts as inactive or inconclusive.

SMILES	GLP1R ag	D3 antag	GLP-1R inv ag	ClpP mod	D3 ag	HEK293 tox
CC1CCCN(c2oc(-c3cccc4ccccc34)nc2C#N)C1 (centres undefined)	-	-	-	3.2µM	-	-
CC1CCN(CC(=O)N2c3ccccc3CCc3ccccc32)CC1	-	-64	-	-	-	-
Cn1c(=O)c(-c2ccccc2)nc2ccccc21	-	-	-	25µM	-	-
CC(=O)Nc1ccc([N+](=O)[O-])cn1	-	-53	-	-	-	-
COc1ccc(-c2nc3c(C)cc(Br)cn3c2Cc2cccc(Cl)c2)cc1OC	-	-	?	-	-	-
O=C(C[n+]1csc2ccccc21)c1cccc([N+](=O)[O-])c1	.	.	.	-	.	.
CC(=O)N(C1CC(C)C(C#N)(C#N)C1(C#N)C#N)N(C)C (centres undefined)	-	-71	?	.	-	?
CC(=O)c1ccc(N2CCN(S(=O)(=O)c3cc(-c4onc(C)c4C)ccc3C)CC2)cc1	.	.	-	-	-	-
CCOC(=O)c1ccc(NC(=O)C2(S(=O)(=O)c3ccc(Cl)cc3)CC2)cc1	.	.	?	-	-	-
Cc1cc2oc3c(c(=O)c2cc1C)C1(C(=O)N(C)c2ccccc21)N(CCO)C3=O (centres undefined)	.	.	-	-	-	-
Cc1ccc(-n2nc(C)c3nc(CCC(=O)Nc4ccc(F)cc4)c(=O)n(C)c32)cc1	.	.	-	-	-	-
COc1ccc(-c2nc(C(=O)NCC3CCCO3)cc3c2[nH]c2ccccc23)cc1 (centres undefined)	-	-	10µM	-	34	?
Cc1ccc(CN2CCN(c3cccc4[nH]ccc34)CC2)cc1	-	-82	-	-	-	-
CCOC(=O)C(CS)NCCN[C@@H](CS)C(=O)OCC (some centres undefined)	-	.	.	.	.	.
CCc1nc2sc(C#N)c(N)c2c2c1CCCC2	?	-	-	28.2µM	-	-
CCCCc1ccc(C(=O)N/C(=C\c2ccc(C)cc2)C(=O)NC2CCCCC2)cc1	.	.	-	-	-	-
COc1cccc2c1nc(C)c1cc(C)oc12	-	-	-	28.2µM	-	-
CC(O)CNCCCOc1cccc(C(F)(F)F)c1 (centres undefined)	-	-71	?	-	-	-
CCOC(=O)[C@]12CCCC=C1N(Cc1ccco1)C(=O)[C@H](CC(=O)N1CCCCC1)C2	-	-	-	-	-	-
COc1ccc(C(=O)NCCc2csc(-c3ccc(Cl)cc3)n2)c(OC)c1	.	.	?	-	-	-
Cc1ccc(C(=O)NC2CCCCCCC2)c(Cl)c1	-	-	4µM	-	-	-
O=C1CCCc2ccccc2N1Cc1ccc(Cl)cc1Cl	-	-	11.2µM	-	-	-
Cc1ccc(C(=O)O/N=C(\N)c2ccccn2)c(Cl)c1	-	-	1.12µM	-	-	?
O=C(NCCc1ccccc1)c1ccc(CSc2nc3ccncc3n2Cc2ccccc2F)cc1	.	.	?	-	-	-
O=C(CSc1cccc2cccnc12)NCc1ccco1	-	-	-	25µM	-	-
SMILES	GLP1R ag	D3 antag	GLP-1R inv ag	ClpP mod	D3 ag	HEK293 tox
CCOC(=O)c1ccc(N2CCN(c3ccc(F)cc3)CC2)c(NC(=O)Nc2ccc(CC)cc2)c1	.	.	-	-	-	-
COc1ccccc1N1CCN(C(=O)c2ccc(CS(=O)c3ccccc3C)o2)CC1 (centres undefined)	-	.	?	-	-	-
CC(=O)Nc1ccc(NC(=O)c2ccc(NS(=O)(=O)c3cc(C(C)(C)C)cc(C)c3C)cc2)cc1	-	?	?	28.2µM	-	?
Cc1ccc(S(=O)(=O)N(CC(O)CN2C(=O)NC(C)(C)C2=O)c2cccc(C)c2)cc1 (centres undefined)	-	-	-	.	-	-
Cc1ccc(NC(=O)c2ccc([N+](=O)[O-])o2)c(C)c1	-	-	-	-	-	-
CN(C)S(=O)(=O)c1cccc(N=C2NN=C(c3ccccc3)CS2)c1	-	-	11.2µM	-	-	?
CCC(=O)Nc1nc2nc(-c3ccccc3)cc(-c3ccccc3)n2n1	-	-	-	-	-	-
CCCCCn1c(=O)[nH]c2cc(C(=O)NCc3ccc(C)cc3)ccc2c1=O	-	.	-	-	-	-
O=C(CS(=O)(=O)c1cccc2nsnc12)N1CCN(c2ccccc2F)CC1	.	.	-	-	-	-
N#Cc1c(/N=C/c2ccc(-c3ccc(C(=O)O)c(Cl)c3)o2)sc2c1CCCC2	-	-	-	35µM	-	-
COc1cc(/C=C/C(=O)N2C(=O)c3cccc(N)c3C2=O)cc(OC)c1OC	-	-82	-	-	-	-
O=C(CCN1CCN(c2ccccc2F)CC1)Nc1ccccc1F	-	-	-	15.8µM	32.1	-
N#C/C(=C/c1ccc(N2CCCCC2)o1)c1cccc(F)c1	-	-69	-	-	-	-
Cc1ccc(S(=O)(=O)N(Cc2ccccc2)c2ccccc2C(=O)NCc2ccco2)cc1	-	?	-	-	-	-
O=c1ccc(N=Nc2ccccc2)ccc1O	-	-	?	.	-	11µM
CN(C)c1cc(NC(=O)CNC(C)(C)C)c2ccccc2n1	-	-	?	-	-	-
COc1cccc(OC)c1-c1cc(CCCc2cc(-c3c(OC)cccc3OC)nc3ccccc23)c2ccccc2n1	.	.	.	-	.	.
CCOc1ccc(NC(=O)Cc2csc(COc3cccc(C)c3)n2)cc1	.	.	-	-	-	-
CC1CCCCN1S(=O)(=O)c1ccc(C(=O)Nc2sc3c(c2C(N)=O)CC(C)(C)NC3(C)C)cc1 (centres undefined)	-	.	?	-	-	-
